The text below walks through data of the supplement of paper PMC13380429.

Structures are written as SMILES. A number with no mark means an inactive call.

This experiment concerns Vero E6 infected with SARS-CoV-2. As to the kind of experiment: inhibition of SARS-CoV-2 cytopathic effect; higher = more antiviral protection, active = above 15. Conditions: 48 h. (Cytopathic effects are the visible damage that an infection or toxin causes in cultured cells.)

Turning to `CCC[C@@H]1CC2=CC(=O)CC[C@]2(C)[C@H]2CC[C@@]3(C)[C@@H](CC[C@@]3(O)CCC(=O)O)[C@H]12`, the “inhibition of SARS-CoV-2 cytopathic effect” value (“inhibition” below) is 1.5% (1 nM); 15.1% (active) (8.33 nM); 3.45% (100 nM); -4.91% (833.33 nM); 1.68% (10000 nM).

On to `c1cnc2cc3c(cc2n1)[C@@H]1CNC[C@H]3C1` [varenicline], for which the “inhibition” value is, setting by setting: (1 nM) 1.15%; (8.33 nM) 1.67%; (100 nM) -1.63%; (833.33 nM) -1.66%; (10000 nM) 3.97%.

Regarding `C/C(O)=C(\C#N)C(=O)Nc1ccc(C(F)(F)F)cc1` [teriflunomide], the “inhibition” value was 3.27% (1 nM); 1.99% (8.33 nM); 1.22% (100 nM); -3.04% (833.33 nM); 1.1% (10000 nM).

As to `CC(C)N(CCCNC(=O)Nc1ccc(C(C)(C)C)cc1)C[C@H]1O[C@@H](n2cc(Br)c3c(N)ncnc32)[C@H](O)[C@@H]1O`, the “inhibition” value (1 nM) was 0.32%; the “inhibition” value (8.33 nM) is 9.52%; the “inhibition” value (100 nM) is -1.5%; the “inhibition” value (833.33 nM) was -1.25%; the “inhibition” value (10000 nM) is 0.03%.

In the case of `C=C(NC(=O)C(=C)NC(=O)c1csc(C2=N[C@@H]3c4csc(n4)[C@H]4NC(=O)c5csc(n5)[C@H]([C@](C)(O)[C@@H](C)O)NC(=O)[C@H]5CSC(=N5)/C(=C/C)NC(=O)[C@H]([C@@H](C)O)NC(=O)c5csc(n5)[C@]3(CC2)NC(=O)[C@H](C)NC(=O)C(=C)NC(=O)[C@H](C)NC(=O)[C@H]([C@@H](C)CC)N[C@@H]2C=Cc3c([C@H](C)O)cc(nc3[C@H]2O)C(=O)O[C@@H]4C)n1)C(N)=O` [thiostrepton], the “inhibition” value (1 nM) was -2.64%; the “inhibition” value (8.33 nM) was -1.12%; the “inhibition” value (100 nM) was -4.03%; the “inhibition” value (833.33 nM) is 1.58%; the “inhibition” value (10000 nM) is 7.51%.

Regarding `CC(C)[C@@H](CN1CC[C@@](C)(c2cccc(O)c2)[C@@H](C)C1)NC(=O)[C@H]1Cc2ccc(O)cc2CN1`, the “inhibition” value (1 nM) is -0.76%; the “inhibition” value (8.33 nM) is 1.45%; the “inhibition” value (100 nM) is -1.62%; the “inhibition” value (833.33 nM) was -1.16%; the “inhibition” value (10000 nM) is -4.59%.

For `CC(C)NCC(O)COc1cccc2[nH]ccc12` (stereo not given) [pindolol], the “inhibition” value is, setting by setting: (1 nM) -3.04%; (8.33 nM) 0.875%; (100 nM) 0.95%; (833.33 nM) -0.725%; (10000 nM) -1.61%.

On to `O=C(Nc1cccc(C(F)(F)F)c1)Nc1ccc(Br)cc1-c1nnn[nH]1`, for which the “inhibition” value (1 nM) was 1.75%; the “inhibition” value (8.33 nM) was 3.12%; the “inhibition” value (100 nM) was 2.2%; the “inhibition” value (833.33 nM) was 3.69%; the “inhibition” value (10000 nM) was 4.81%.

Consider `O=C(O)c1cccnc1Nc1cccc(C(F)(F)F)c1` [niflumic-acid], for which the “inhibition” value was 1.14% (1 nM); 2.42% (8.33 nM); -0.03% (100 nM); 1.51% (833.33 nM); 1.54% (10000 nM).

For the compound `N=C(N)NC(=O)c1cnn(-c2cccc3ncccc23)c1C1CC1` [zoniporide], the “inhibition” value runs as follows: (1 nM) -0.05%; (8.33 nM) 3.39%; (100 nM) 1.14%; (833.33 nM) 3.55%; (10000 nM) -1.51%.

Regarding `Cc1nc(C)c(-c2ccc(C3CCC(CC(=O)O)CC3)cc2)nc1C(N)=O` (stereo not given), the “inhibition” value is 5.02% (1 nM); 2.17% (8.33 nM); 0.91% (100 nM); 3.12% (833.33 nM); -3.42% (10000 nM).

As to `NCCCC[C@H](NC(=O)[C@@H]1CCCN1C(=O)[C@@H]1CSSC[C@H](NC(=O)CNC(=O)CNC(=O)CN)C(=O)N[C@@H](Cc2ccc(O)cc2)C(=O)N[C@@H](Cc2ccccc2)C(=O)N[C@@H](CCC(N)=O)C(=O)N[C@@H](CC(N)=O)C(=O)N1)C(=O)NCC(N)=O` [terlipressin], the “inhibition” value was 2.67% (1 nM); 0.07% (8.33 nM); 0.5% (100 nM); -0.07% (833.33 nM); 0.72% (10000 nM).

For the compound `CC(=O)OCC(=O)[C@@]12N=C(C)O[C@@H]1C[C@H]1[C@@H]3CCC4=CC(=O)C=C[C@]4(C)[C@H]3[C@@H](O)C[C@@]12C` [Deflazacort (Calcort)], the “inhibition” value was 2.25% (1 nM); -0.15% (8.33 nM); -11.5% (100 nM); 2.17% (833.33 nM); 0.96% (10000 nM).

For the compound `CC(=O)Oc1ccccc1C(=O)O` [aspirin], the “inhibition” value (1 nM) is -5.74%; the “inhibition” value (8.33 nM) is -5.82%; the “inhibition” value (100 nM) was -7.3%; the “inhibition” value (833.33 nM) is -5.09%; the “inhibition” value (10000 nM) was -12.8%.
